Whole data set: some 110,000 compounds, median “z-score” near -0.1, cut for the highest 2% near 2. What follows is part of a selection rich in the highest values, with near analogues and random picks from the rest. The source made the active and inactive calls.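 The calls were made as follows: active = z-score in the third read window above 3 or below -3; inactive = the rest.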
Biological target: Metabotropic glutamate receptor 8 (Rattus norvegicus) (UniProt P70579)
Assay: rat mGluR8 modulators via GIRK flux, primary screen, cell-based, thallium flux, HTS (AID 488969)
Conditions: HEK293 rat mGluR8, GIRK (G protein-gated inwardly rectifying potassium channel) thallium flux, FluoZin2; at 10 µM; stronger effect = higher value; submaximal glutamate (EC20) added with thallium

Sequence of Metabotropic glutamate receptor 8 (Rattus norvegicus) (P70579 whole entry, looked up): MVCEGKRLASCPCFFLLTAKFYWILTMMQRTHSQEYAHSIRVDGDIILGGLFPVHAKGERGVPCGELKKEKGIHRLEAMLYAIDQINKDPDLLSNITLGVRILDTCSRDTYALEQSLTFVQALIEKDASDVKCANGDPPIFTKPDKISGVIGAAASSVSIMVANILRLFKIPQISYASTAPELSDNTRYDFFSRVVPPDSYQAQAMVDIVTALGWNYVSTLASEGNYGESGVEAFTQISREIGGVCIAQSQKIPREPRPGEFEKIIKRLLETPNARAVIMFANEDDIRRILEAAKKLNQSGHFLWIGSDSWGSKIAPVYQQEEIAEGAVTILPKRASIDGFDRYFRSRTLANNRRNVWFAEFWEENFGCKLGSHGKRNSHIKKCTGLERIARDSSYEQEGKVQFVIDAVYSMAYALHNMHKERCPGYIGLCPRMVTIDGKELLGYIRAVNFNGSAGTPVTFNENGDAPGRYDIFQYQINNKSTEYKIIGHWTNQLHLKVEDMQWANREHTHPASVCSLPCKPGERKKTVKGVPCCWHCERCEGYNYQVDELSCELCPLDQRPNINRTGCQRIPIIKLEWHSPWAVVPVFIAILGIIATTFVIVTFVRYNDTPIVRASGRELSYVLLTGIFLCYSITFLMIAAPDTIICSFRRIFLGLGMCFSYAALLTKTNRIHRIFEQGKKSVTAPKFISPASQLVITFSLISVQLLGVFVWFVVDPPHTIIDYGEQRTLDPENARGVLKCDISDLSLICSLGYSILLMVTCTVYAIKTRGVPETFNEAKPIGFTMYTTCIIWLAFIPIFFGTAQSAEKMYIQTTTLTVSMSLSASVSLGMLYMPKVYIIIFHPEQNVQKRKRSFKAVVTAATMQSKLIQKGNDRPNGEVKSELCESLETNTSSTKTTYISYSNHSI

Row | Compound | z-score
1 | Cc1nc2cc(-c3ccc(Cl)cc3)nn2c(C)c1CCC(=O)NCc1ccco1 | -0.0434
2 | O=C(c1ccc(Cl)c(S(=O)(=O)N2CCc3ccccc3C2)c1)N1CCN(c2ccccc2)CC1 | -0.0565
3 | CCOC(=O)C1=C(Nc2ccccc2)CC(C)(O)C(C(=O)OCC)C1c1ccc(Cl)cc1 (configuration not stated) | -0.445
4 | NC(=O)CSc1nnc(-c2ccc(S(=O)(=O)N3CCCC3)cc2)o1 | -0.271
5 | Cc1ccc(Cn2ncc3c(NCCCN4CCOCC4)ncnc32)cc1 | -0.227
6 | C=CCn1c(N)c(C(=O)Nc2ccc(C)c(C)c2)c2nc3ccccc3nc21 | 0.661
7 | O=C(Nc1nnc(CSCc2ccc(F)cc2)s1)c1ccc([N+](=O)[O-])cc1 | 2.51
8 | Nc1nc(SCC(=O)NC2CCCC2)[nH]c(=O)c1-c1ccccc1 | -0.603
9 | Fc1ccccc1/C=N/NC(=S)Nc1ccc(Cl)cc1Cl | 3.47 (active)
10 | CC1=C(CC/C(C)=N/NC(N)=S)C(C)(C)CCC1 | 1.85
11 | CCOC(=O)Cc1cc(-c2ccc(O)cc2)nc2ccc3ccccc3c12 | 0.0725
12 | O=C(Nc1ccccc1)c1cnc2n(c1=O)CCS2 | -0.146
13 | O=C(CCC(=O)OCC(=O)c1ccc(-c2ccccc2)cc1)Nc1cccc2cccnc12 | -0.0975
14 | CSCC[C@H](NC(=O)OC(C)(C)C)c1nnc(SCC(=O)N(C)C)o1 | -0.106
15 | O=C(N1CCN(c2ccccc2)CC1)C12CC3CC(CC(C3)C1)C2 | -0.202
16 | CCCCc1nc(NCc2ccccc2)c(C#N)c2c1COC(C)(C)C2 | 0.531
17 | COC(=O)COc1ccc(Cl)cc1C1Nc2ccccc2C(=O)N1c1ccc(OC)cc1 (configuration not stated) | -0.642
18 | CCSc1nnc(-c2cc3c(s2)-c2ccccc2CC3)o1 | 0.000914
19 | COc1ccc(-c2c[n+]3c4n2CCCCC4=C(c2ccc(Br)cc2)C3)cc1 | 1.54
20 | Cc1ccc(C(=O)N(Nc2nc3ccccc3s2)C(=O)c2ccc(C)cc2)cc1 | 0.0589
21 | CCSc1nc2ccccc2c(=O)n1OCC(=O)OC | -0.148
22 | O=C(c1cccs1)N(C(=O)c1cccs1)c1ccc(Br)cn1 | 2.26
23 | COCCNC(=O)Cn1ncc2ccsc2c1=O | 2.25
24 | COc1cc(C)c(Br)cc1S(=O)(=O)N1CCCC1 | 0.188

Row | Compound | z-score
25 | COc1cccc(C2=NN(C(=O)c3ccccc3)C(O)(C(F)(F)F)C2)c1 (configuration not stated) | 2.79
26 | O=[N+]([O-])c1ccc(OCC(O)CN2CCN(c3ccccc3F)CC2)cc1 (configuration not stated) | -0.357
27 | O=C(OC(C(=O)NC1CCCCC1)c1ccccc1)c1ccco1 (configuration not stated) | -0.0658
28 | CCOC(=O)c1ccc(NC(=S)NC(=O)COc2ccccc2)cc1 | 3.05 (active)
29 | COc1ccccc1-n1c(CNC(=O)COc2ccccc2)n[nH]c1=S | 2.71
30 | O=C(Cn1[nH]c(=O)c2ccccc2c1=O)NCc1cccnc1 | -0.377
31 | CC1Cc2ccccc2N1C(=O)CSc1nnc(CNc2ccccc2)o1 (configuration not stated) | -0.151
32 | COCCCNS(=O)(=O)c1ccc(OC)c(Cl)c1Cl | 0.284
33 | COC(=O)N/N=C1\CCCc2ccccc21 | -0.137
34 | O=C1NC(c2ccccc2)C(C(=O)c2cccs2)C(O)(C(F)(F)F)N1 (configuration not stated) | -0.23
35 | CCN1CCN(c2cc(C)c3cc(NC(=O)c4ccncc4)ccc3n2)CC1 | 1.22
36 | O=C(COc1ccccc1)NNC(=S)NC(=O)c1ccc(Cl)cc1Cl | 5.19 (active)
37 | Clc1ccc2c(NNc3ccccc3Cl)ccnc2c1 | -0.353
38 | Cc1c(N(C)C)nc2ccccc2c1N | 2.03
39 | O=C(NOC(=O)c1ccccc1Cl)c1cccs1 | -0.383
40 | COCCn1c(C)cc(C(=O)CN2C(=O)NC3(CCCCCCC3)C2=O)c1C | 0.319
41 | CC1CCC2(CC1)NC(=S)N(c1ccccc1)N2 (configuration not stated) | 0.323
42 | Cc1ccc(C(=O)CC(=O)c2cccc(F)c2)c(O)c1 | 8.38 (active)
43 | CC(C)CCn1c(Oc2ccc(Cl)cc2)nc2c1c(=O)n(C)c(=O)n2C | -0.037
44 | CCCCN(CCCC)S(=O)(=O)c1ccc(NC(=O)c2ccc([N+](=O)[O-])cc2Cl)cc1 | 3.01 (active)
45 | O=[N+]([O-])c1ccc(N2CCCCC2)cc1NCCOc1ccccc1 | 0.0562
46 | Cc1cccc(N/N=C(\C(N)=O)C2=NC(C)(C)Cc3ccccc32)c1 | -0.302
47 | CCCCc1ccc(NC(=S)Nc2ccc(Cl)c(S(=O)(=O)N(C)C)c2)cc1 | 5.93 (active)
48 | CCn1c(SCC(=O)NCCc2ccc(Cl)cc2)nnc1-c1cccs1 | -0.84

Row | Compound | z-score
49 | O=C1/C(=C/c2ccccc2)Nc2ccccc21 | -0.773
50 | Cc1ccc(-n2c(C3CC3c3ccc(Cl)cc3)n[nH]c2=S)cc1 (configuration not stated) | 0.832
51 | Cc1nc(NC(=O)COc2ccccc2)sc1C(=O)Nc1ccccc1 | -0.075
52 | COc1ccc(OC)c(-n2c(-c3cnccn3)n[nH]c2=S)c1 | -0.441
53 | CCOc1ccc(N(CC)S(=O)(=O)c2ccc3c(c2)n(C)c(=O)c(=O)n3C)cc1 | -0.239
54 | Cc1ccc(-n2c(-c3ccc(Br)cc3)c[n+]3c2CCc2ccc4cccnc4c2-3)cc1 | 4.86 (active)
55 | O=S(=O)(c1ccccc1)N1CCN(C(=S)Nc2ccc(F)cc2)CC1 | 3.37 (active)
56 | Cn1cccc1Cc1nnc(SCC(=O)N2CCOCC2)n1-c1ccc(F)cc1 | -0.171
57 | CCN(CC)S(=O)(=O)c1cc(C(=O)OCC(=O)NC2CCCc3ccccc32)ccc1C (configuration not stated) | -0.154
58 | CCOc1ccc(OC(=O)NC(c2ccccc2)C(Cl)(Cl)Cl)cc1 (configuration not stated) | -0.048
59 | CCn1c(SCC(=O)NC2CCCCC2C)nnc1-c1ccc(OC)cc1 (configuration not stated) | 0.074
60 | Cn1c(SCc2nc(-c3ccc(Cl)cc3)no2)nnc1-c1ccco1 | 0.0893
61 | CC(C)OC(=O)n1c(=S)oc2ccccc21 | -0.00387
62 | CCn1cc(CNC(=O)/C=C/c2ccc([N+](=O)[O-])cc2)c(C)n1 | -0.204
63 | C=CCNC(=S)Nc1sc2c(c1C(=O)OCC)CCN(C(=O)OCC)C2 | 0.145
64 | CC1=NN(C(N)=S)C(=O)C1N=Nc1ccc(C)cc1C (configuration not stated) | 13.2 (active)
65 | COc1cc(NC(=O)c2ccco2)c(OC)cc1NC(=O)CSc1nnc(-c2cccs2)n1C | -1.07
66 | Cc1ccc(S(=O)(=O)CCc2nc3ccccc3s2)cc1C | -0.169
67 | CN(CC(=O)Nn1cnnc1)S(=O)(=O)c1ccc(Br)cc1 | 4.35 (active)
68 | Cn1c(-c2sc3cc(C(F)(F)F)cnc3c2-c2ccccc2)n[nH]c1=S | 1.26
69 | COC(=O)CSc1ncnc2c1cnn2Cc1ccccc1 | -0.981
70 | CS(=O)(=O)Nc1ccc(C(=O)NC2CCCC2)cc1 | -0.00695
71 | CCn1c(COc2ccc(C)cc2)nnc1SCc1nc2ccccc2[nH]1 | -0.0293
72 | O=C(NCCSc1c[nH]c2ccccc12)c1ccco1 | 3.57 (active)

Row | Compound | z-score
73 | C/C(=N\NC(=O)COc1ccccc1F)c1cc2ccccc2o1 | -0.0133
74 | O=C(N/N=C/c1ccccc1Cl)c1cccc(F)c1 | -0.342
75 | CCOC(=O)c1ccc(-n2c(C)ccc2C)cc1 | -0.201
76 | CC(=O)c1ccccc1NC(=O)COC(=O)c1ccccc1NC(=O)c1ccccc1 | 0.161
77 | O=[N+]([O-])c1cnccc1Nc1cccc(F)c1 | 0.28
78 | COC(=O)c1c(NS(=O)(=O)c2ccc3ccccc3c2)sc2c1CCCC2 | 0.384
79 | CCC(C)n1c(SCC(=O)Nc2cc(C)on2)nc2ccccc2c1=O (configuration not stated) | 0.0932
80 | O=[N+]([O-])c1ccc(OCCN2CCCCCC2)cc1 | 0.121
81 | COC(=O)[C@H](C)NC(=O)Nc1cccc(C)c1 | -0.0554
82 | Cc1ccc(S(=O)(=O)CC(=O)Nc2ccc(S(=O)(=O)Nc3onc(C)c3C)cc2)cc1 | 2.41
83 | O=C(CCCCCN1C(=O)c2ccccc2C1=O)Nc1ccc(F)cc1 | -0.0499
84 | CC(=C/C(=O)O)/C=C/c1cccs1 | -0.429
85 | Cc1[nH]n(-c2ccc([N+](=O)[O-])cc2)c(=O)c1N=Nc1nc2ccccc2s1 | 2.47
86 | COc1cc(CNCCc2c[nH]c3ccccc23)ccc1OCc1ccccc1F | 0.911
87 | CCOC(=O)N1CCN(C(=O)CN(c2cc(C(F)(F)F)ccc2Cl)S(C)(=O)=O)CC1 | 0.421
88 | COC(=O)c1ccccc1NC(=S)NC(=O)C1CC1 | -0.189
89 | CCn1c(CNC(=O)c2ccco2)nnc1SCC(=O)Nc1cc(C)c(C)cc1Br | -0.121
90 | CCCCOC(=O)c1ccc(NC(=O)c2cnc3n(c2=O)CCS3)cc1 | 0.203
91 | O=C(Nc1nc(=O)c2ccccc2s1)c1ccccc1 | 14.9 (active)
92 | COc1ccc(-c2nc(N)nc(C)c2Oc2ccccc2Br)c(O)c1 | -0.381
93 | COc1ccc(-c2noc(CSc3nnc(Cc4ccccc4)n3-c3ccc(Cl)cc3)n2)cc1 | 0.663
94 | CC(NS(=O)(=O)c1ccc(CCC(=O)N2CCN(C)CC2)cc1)c1ccccc1 (configuration not stated) | -0.349
95 | N=c1sccn1CC(=O)Nc1ccc(S(=O)(=O)N2CCOCC2)cc1 | 2.19
96 | CCc1ccc(OCCOCC(O)CNC(C)CC)cc1 (configuration not stated) | 0.0842

Row | Compound | z-score
97 | COc1ccc(-c2nc(NC(=O)CSc3nnc4ccccn34)ns2)cc1 | -0.0274
98 | CC(C)C(=O)Nc1nnc(CCc2nnc(NC(=O)C(C)C)s2)s1 | 0.549
99 | CNC(=S)N1CCN(C(=O)c2ccco2)CC1 | 2.05
100 | CCCNC(=O)Cc1ccsc1 | 0.11
101 | O=C(c1ccc(N2CCN(CCO)CC2)nc1)N1CCOCC1 | 0.0375
102 | Oc1oc(-c2ccccc2)nc1/C=N/c1nccs1 | 1.54
103 | Cc1cc(N2CCOCC2)nc(NCc2ccccc2)n1 | -0.0745
104 | O=C(/C=C/c1ccccc1)NC(NC(=S)Nc1cc(Cl)ccc1Cl)C(Cl)(Cl)Cl (configuration not stated) | 5.83 (active)
105 | COc1ccc(-n2nc3ccccc3n2)cc1 | 0.249
106 | Cn1c(=O)oc2cc(S(=O)(=O)N3CCCC(C(=O)N4CC=C(c5ccccc5)CC4)C3)ccc21 (configuration not stated) | 1.18
107 | CCn1c(=O)c(C(=O)NCCc2ccccc2)c(O)c2ccccc21 | 0.613
108 | CN1CCN(C2=CC(=O)OC23CCCCC3)CC1 | 0.371
109 | CCOC(=O)c1c(NC(=O)COc2cccc3c2CCN(CC)C3=O)sc2c1CCC2 | -0.925
110 | Cc1ccc(S(=O)(=O)c2nc(C(C)(C)C)oc2N2CCOCC2)cc1 | -0.0758
111 | Cc1ccc(C(=O)N/C(=C\c2ccccc2)C(=O)OCc2ccccc2)cc1 | -0.52
112 | Cc1nc2ccsc2c(=O)n1-c1ccc(Cl)cc1 | -0.0701
113 | COC(=O)c1ccccc1NC(=S)NC(NC(=O)c1ccccc1[N+](=O)[O-])C(Cl)(Cl)Cl (configuration not stated) | 2.67
114 | Fc1ccccc1N1CCN(C(c2cccs2)c2nnnn2CCc2ccccc2)CC1 (configuration not stated) | 0.131
115 | O=C(/C=C/c1ccc(OCc2ccccc2)c(OCc2ccccc2)c1)c1cccnc1 | 0.691
116 | Cn1cccc1CNC1CCCCC1 | 0.335
117 | CCOC(=O)C1=C(c2ccccc2)OC(N)=C(C#N)C1c1cccs1 (configuration not stated) | 0.288

— PubChem BioAssay AID488969 (Vanderbilt High Throughput Screening Facility, 2010)
